The whole screen tested about 5,500 compounds, of which about 2,000 (36%) were called active. About 18% were inconclusive and are not listed. Cut-off read from the data, not from the text of the source: active = normalized growth mostly below about 0.91 (no sharp cut-off); inconclusive = no clear call, values can overlap the other calls; inactive = mostly above about 0.92. This is one part of the list.
Assay: chemical genetic growth profiling, strain panel (AID 1159580);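 note: tested at 20 µM; growth read once vehicle control cultures reached saturation at 30 °C; 1 = growth at the plate median or of vehicle wells; lower values mean less growth of the strain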
Conditions: S. cerevisiae deletion strains, growth OD

Measured: normalized growth

C/C=C(/C)C(=O)OC1CCC2(C)C3CCC4C5(O)CC(O)C6(O)C(CN7CC(C)CCC7C6(C)O)C5(O)CC42OC13O (configuration not stated)
inactive: locus YAL021C, strain ccr4, active compounds read low 0.955 | locus YAL026C, strain drs2, active compounds read low 0.954 | locus YAL030W, strain snc1, active compounds read low 1.01 | locus YBL061C, strain skt5, active compounds read low 1.01 | locus YBR009C, strain hhf1, active compounds read low 0.951 | locus YBR023C, strain chs3, active compounds read low 0.992 | locus YBR171W, strain sec66, active compounds read low 0.968 | locus YBR229C, strain ROT2, active compounds read low 0.97 | locus YBR231C, strain swc5, active compounds read low 0.991 | locus YBR279W, strain paf1, active compounds read low 0.99 | locus YCL011C, strain gbp2, active compounds read low 0.993 | locus YCL016C, strain dcc1, active compounds read low 1.01 | locus YCL029C, strain bik1, active compounds read low 0.979 | locus YCL069W, strain vba3, active compounds read low 0.971 | locus YCR088W, strain abp1, active compounds read low 0.993 | locus YDL005C, strain med2, active compounds read low 1.01 | locus YDL035C, strain GPR1, active compounds read low 0.922 | locus YDL040C, strain nat1, active compounds read low 0.994 | locus YDL074C, strain BRE1, active compounds read low 0.844 | locus YDL101C, strain DUN1, active compounds read low 0.95 | locus YDL185W, strain tfp1, active compounds read low 0.994 | locus YDL192W, strain arf1, active compounds read low 0.96 | locus YDR001C, strain nth1, active compounds read low 0.995 | locus YDR069C, strain doa4, active compounds read low 1.01 | locus YDR101C, strain arx1, active compounds read low 0.955 | locus YDR137W, strain rgp1, active compounds read low 0.857 | locus YDR150W, strain NUM1, active compounds read low 0.986 | locus YDR159W, strain sac3, active compounds read low 0.974 | locus YDR162C, strain NBP2, active compounds read low 0.942 | locus YDR195W, strain ref2 1.04 | locus YDR297W, strain sur2, active compounds read low 0.982 | locus YDR318W, strain mcm21, active compounds read low 0.964 | locus YDR334W, strain swr1, active compounds read low 0.977 | locus YDR335W, strain msn5, active compounds read low 0.999 | locus YDR388W, active compounds read low 0.953 | locus YDR392W, strain spt3, active compounds read low 0.95 | locus YDR502C, strain sam2, active compounds read low 0.937 | locus YEL003W, strain gim4, active compounds read low 0.993 | locus YEL037C, strain rad23, active compounds read low 0.984 | locus YEL061C, strain CIN8 (second series), active compounds read low 0.981 | locus YEL061C, strain CIN8, active compounds read low 0.961 | locus YER015W, strain faa2, active compounds read low 0.999 | locus YER016W, strain bim1, active compounds read low 1.07 | locus YER110C, active compounds read low 0.963 | locus YER111C, strain swi4, active compounds read low 0.995 | locus YER155C, strain BEM2 (second series), active compounds read low 0.969 | locus YER155C, strain BEM2, active compounds read low 0.966 | locus YFR010W, strain ubp6, active compounds read low 0.969 | locus YGL078C, strain dbp3, active compounds read low 0.989 | locus YGL086W, strain mad1, active compounds read low 0.953 | locus YGL167C, strain pmr1, active compounds read low 0.996 | locus YGL173C, strain kem1, active compounds read low 0.998 | locus YGL227W, strain vid30, active compounds read low 1 | locus YGL240W, strain doc1, active compounds read low 0.988 | locus YGL248W, strain PDE1, active compounds read low 0.928 | locus YGL253W, strain hxk2, active compounds read low 1 | locus YGR135W, strain pre9, active compounds read low 0.928 | locus YGR252W, strain gcn5, active compounds read low 0.789 | locus YHR013C, strain ard1, active compounds read low 0.995 | locus YHR027C, strain rpn1, active compounds read low 1 | locus YHR030C, strain SLT2, active compounds read low 0.982 | locus YHR079C, strain IRE1 (second series), active compounds read low 0.972 | locus YHR094C, strain hxt1, active compounds read low 0.971 | locus YHR129C, strain ARP1, active compounds read low 0.955 | locus YHR142W, strain chs7, active compounds read low 0.974 | locus YHR200W, strain rpn10, active compounds read low 0.973 | locus YIL066C, strain RNR3, active compounds read low 0.885 | locus YIL073C, strain SPO22, active compounds read low 0.924 | locus YIL125W, strain kgd1, active compounds read low 0.976 | locus YIR030C, strain dcg1, active compounds read low 0.978 | locus YJL092W, strain hpr5, active compounds read low 1 | locus YJL095W, strain BCK1 (second series), active compounds read low 1 | locus YJL095W, strain BCK1, active compounds read low 0.891 | locus YJL115W, strain asf1, active compounds read low 0.985 | locus YJL129C, strain trk1, active compounds read low 1 | locus YJL134W, strain LCB3, active compounds read low 0.983 | locus YJL154C, strain vps35, active compounds read low 0.989 | locus YJL164C, strain tpk1, active compounds read low 0.996 | locus YJL166W, strain qcr8, active compounds read low 0.994 | locus YJL168C, strain set2, active compounds read low 0.976 | locus YJL187C, strain SWE1 (second series), active compounds read low 0.943 | locus YKL009W, strain mrt4, active compounds read low 0.987 | locus YKL068W, active compounds read low 0.961 | locus YKL085W, strain MDH1 (second series), active compounds read low 0.948 | locus YKL085W, strain MDH1, active compounds read low 0.948 | locus YKL160W, strain elf1, active compounds read low 1.02 | locus YKL190W, strain CNB1, active compounds read low 0.979 | locus YKR026C, strain gcn3, active compounds read low 0.988 | locus YKR091W, strain srl3, active compounds read low 1.01 | locus YLL001W, strain dnm1, active compounds read low 0.985 | locus YLL026W, active compounds read low 1 | locus YLL041C, strain sdh2, active compounds read low 0.991 | locus YLR027C, strain aat2, active compounds read low 1 | locus YLR039C, strain RIC1, active compounds read low 0.889 | locus YLR058C, strain SHM2, active compounds read low 0.949 | locus YLR102C, strain apc9, active compounds read low 0.972 | locus YLR221C, strain rsa3, active compounds read low 0.968 | locus YLR258W, strain gsy2, active compounds read low 0.998 | locus YLR262C, strain YPT6, active compounds read low 1 | locus YLR268W, strain sec22, active compounds read low 0.938 | locus YLR320W, strain mms22, active compounds read low 0.959 | locus YLR342W, strain FKS1, active compounds read low 1 | locus YLR357W, strain rsc2, active compounds read low 1.02 | locus YLR370C, strain arc18, active compounds read low 0.994 | locus YLR371W, strain rom2, active compounds read low 0.985 | locus YLR384C, strain iki3, active compounds read low 0.991 | locus YML016C, strain PPZ1, active compounds read low 0.969 | locus YML032C, strain rad52, active compounds read low 0.935 | locus YML120C, strain ndi1, active compounds read low 0.997 | locus YML124C, strain tub3, active compounds read low 0.97 | locus YMR058W, strain fet3, active compounds read low 0.993 | locus YMR078C, strain ctf18, active compounds read low 0.968 | locus YMR125W, strain sto1, active compounds read low 0.991 | locus YMR129W, active compounds read low 1 | locus YMR205C, strain PFK2, active compounds read low 0.986 | locus YMR223W, strain ubp8, active compounds read low 0.957 | locus YMR231W, strain pep5, active compounds read low 1 | locus YMR263W, strain SAP30, active compounds read low 0.943 | locus YMR307W, strain GAS1, active compounds read low 0.626 | locus YNL067W, strain RPL9B, active compounds read low 0.962 | locus YNL071W, strain lat1, active compounds read low 0.98 | locus YNL209W, strain ssb2, active compounds read low 0.997 | locus YNL233W, strain BNI4, active compounds read low 0.908 | locus YNL248C, strain rpa49, active compounds read low 0.973 | locus YNL250W, strain rad50, active compounds read low 0.992 | locus YNL271C, strain bni1, active compounds read low 0.996 | locus YNL298W, strain CLA4, active compounds read low 0.967 | locus YNL322C, strain KRE1 (second series), active compounds read low 1.03 | locus YNL322C, strain KRE1, active compounds read low 0.947 | locus YNR049C, strain mso1, active compounds read low 1.02 | locus YNR052C, strain pop2, active compounds read low 1.02 | locus YOL006C, strain TOP1, active compounds read low 0.627 | locus YOL012C, strain htz1 0.727 | locus YOL147C, strain pex11, active compounds read low 0.96 | locus YOR001W, strain rrp6, active compounds read low 0.937 | locus YOR061W, strain CKA2, active compounds read low 0.975 | locus YOR069W, strain VPS5, active compounds read low 0.981 | locus YOR070C, strain gyp1, active compounds read low 0.987 | locus YOR080W, strain dia2, active compounds read low 1 | locus YOR083W, strain WHI5, active compounds read low 1.03 | locus YOR106W, strain vam3, active compounds read low 1.02 | locus YOR136W, strain idh2, active compounds read low 0.979 | locus YOR144C, strain elg1, active compounds read low 0.963 | locus YOR265W, strain rbl2, active compounds read low 0.984 | locus YOR270C, strain vph1, active compounds read low 0.94 | locus YOR290C, strain snf2, active compounds read low 1.03 | locus YOR316C, strain cot1, active compounds read low 0.969 | locus YPL051W, strain arl3, active compounds read low 1.02 | locus YPL055C, strain LGE1, active compounds read low 0.877 | locus YPL078C, strain atp4, active compounds read low 1.01 | locus YPL106C, strain sse1, active compounds read low 1.01 | locus YPL240C, strain hsp82, active compounds read low 0.988 | locus YPR119W, strain clb2, active compounds read low 0.969 | locus YPR141C, strain kar3, active compounds read low 0.978 | locus YPR163C, strain tif3, active compounds read low 0.964 | locus YPR167C, strain met16, active compounds read low 0.967 | strain wtn01, active compounds read low 0.949
active: locus YBR021W, strain FUR4, active compounds read low 0.747 | locus YER167W, strain BCK2, active compounds read low 0.852 | locus YJR043C, strain POL32, active compounds read low 0.845 | locus YKR001C, strain vps1, active compounds read low 0.821 | locus YLR262C, strain YPT6 (second series), active compounds read low 0.82 | locus YLR330W, strain CHS5, active compounds read low 0.902 | locus YLR342W, strain FKS1 (second series), active compounds read low 0.715 | locus YLR418C, strain cdc73, active compounds read low 0.705 | locus YNL307C, strain MCK1, active compounds read low 0.83 | locus YOR184W, strain ser1, active compounds read low 0.815
